The values below come from PubChem BioAssay.

Assay [1] in a line: Her2 expression decrease, cell viability multiplex – SKBR3 breast tumor cells, AlphaScreen, ATP viability, primary screen (AID 461;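 active means Her2 level under about 52% in both replicate screens, with viability over 70% of control, limit read from the data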;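 on Her2 level: lower value means less Her2 protein in the cells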;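 on viability: percent of carrier control wells set as 100% viability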). To be noted: SKBR3 Her2 protein level, 18-24 h, measured here: SKBR3 viability, ATP luminescence, at 10 µM. (Alpha assays give light when donor and acceptor beads are brought close together.)
In assay [2] the target is Receptor tyrosine-protein kinase erbB-2 (Homo sapiens) (UniProt P04626). The assay is described as above. The note with it: 18-24 h, at 10 µM, stronger effect = lower value.
Assay [3] in a line: reduced viability of SK-BR-3 breast cancer cells – cell-based, 24 h, human, pilot screen (AID 572).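 Further: compound exposure lasted between 18 and 24 h rather than exactly 24 h; 100% = carrier-treated control wells.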 The note with it: SK-BR-3 viability, CellTiter-Glo luminescence, at 10 µM, stronger effect = lower value.
Assay [4] can be described thus: HUVEC growth inhibition – cell-based, human, primary screen (AID 575;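 active means viability at or below 30% in both replicate assays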;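 further: 100% = median of untreated cell wells with 0.1% DMSO on each plate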). The note with it: HUVEC proliferation, CellTiter-Glo luminescence, 72 h; at 10 µM; stronger effect = lower value. A general note: Cellular ATP, detected with luciferase, serves as a proxy for viable cell number.
Assay [5] can be described thus: H69AR cell proliferation blockers – human, duplicate replicates, primary screen (AID 580;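 active means viability at or under a set limit in both replicates, limit being median viability minus 3 SD, cut at about 48% in these data, passing the limit was not always enough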;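 further: 100% = mean luminescence of untreated wells and 0% = no signal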). The note with it: H69AR lung tumor cells viability, ATP luminescence, 72 h; at 10 µM; stronger effect = lower value.
A short description of assay [6]: MRP1 drug-resistance reversers in H69AR cells – cell-based, doxorubicin co-treatment, pilot screen (AID 601;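 active means viability loss from added drug above about 55%, and viability with drug at most 40%, in both replicates, limit read from the data, passing the limit was not always enough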). To be noted: CellTiter-Glo, 72 h, at 10 µM; for differential viability (reversal): stronger effect = higher value.
The nature of assay [7]: yeast transport mutant growth inhibition pilot in 384-well plates, post-Golgi transport modulator project (AID 636; in the data active means inhibition above about 31%). To be noted: absorbance 615 nm, about 18 h, stronger effect = higher value.
The nature of assay [8]: growth suppression of yeast trafficking mutant, preliminary HTS, modulators of trafficking downstream of Golgi apparatus project, 1536-format plate, OD 615 nm (AID 637; in the data active means inhibition above about 30%). The note with it: yeast transport mutant growth, absorbance 615 nm, 18 h; stronger effect = higher value.
The nature of assay [9]: S. cerevisiae growth inhibition in permissive medium (OD615), pilot counter-assay for S. cerevisiae lifespan shortening project, permissive growth control (AID 705;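 active means growth inhibition above 25% in both replicates, a cutoff set 3 SD above the mean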). The note with it: OD615, 24 h, at 10 µM, stronger effect = higher value.
Assay [10] in a line: S. cerevisiae growth inhibition in restrictive medium, OD615, pilot screen, restrictive growth control, yeast lifespan reduction project (AID 706;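 active means growth inhibition above a set limit, 3 SD over mean compound inhibition, in both replicates, cut at about 43% in these data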;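 further: modified DeaD lifespan yeast strain shifted to restrictive glucose medium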). To be noted: OD615, 48 h, at 10 µM, stronger effect = higher value.
The nature of assay [11]: doxorubicin toxicity protection in MRP-1 cells – H69AR cells, CellTiter-Glo, duplicate, MRP-1 activator project, pilot screen (AID 807;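 active means viability increase at or above a cutoff of the median across tested compounds plus 3 SD, cut at about 8.5% in these data, passing the limit was not always enough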;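 further: compound pretreatment 18-22 h then 72 h combined with doxorubicin; 0% = doxorubicin alone and 100% = vehicle without doxorubicin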). The note with it: H69AR viability with doxorubicin, CellTiter-Glo luminescence; at 10 µM; stronger effect = higher value.
The nature of assay [12]: viability of HCT116 without oncogenic beta-catenin – human colon tumor cells, pilot screen (AID 823;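 active means cell viability at or below a set limit in both duplicate runs, the limit being the all-compound median minus 4 SD, cut at about 23% in these data, passing the limit was not always enough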;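 further: 0% = wells killed by 20 µM Hyamine and 100% = untreated DMSO cell wells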). To be noted: HCT116 beta-catenin knockout viability, CellTiter-Glo, 60 h; at 10 µM; stronger effect = lower value.
Assay [13] is described as follows: viability of PTEN-null HCT116 cells – cell-based, HCT116 clonal line, CellTiter-Glo, pilot screen (AID 824;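 active means viability at or below 27.92% in each of two runs, the all-compound median minus 4 SD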;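 further: 0% = 20 µM Hyamine control and 100% = vehicle cell control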). The note with it: HCT116 PTEN-deleted viability, 60 h, at 10 µM, stronger effect = lower value.
Assay [14] is described as follows: RAM pathway blockade in budding yeast – dse1pr::URA3 reporter, 5-FOA selection, pilot screen (AID 869;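 active means inhibition over a set limit, the all-compound mean plus 3 SD, in both replicate runs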;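 further: 0% = DMSO wells with no growth and 100% = 10 µM 1-NA-PP1 with full growth; RAM network block rescues cells from 5-FOA so hits raise OD615 growth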). To be noted: S. cerevisiae dse1pr::URA3 5-FOA growth, OD615, 2 d; at 10 µM; stronger effect = higher value; strain carries analog-sensitive mutant Cbk1 kinase.
The nature of assay [15]: RAM signaling pathway blockade in yeast – S. cerevisiae, Pdr1DBD-CYC8 efflux-inhibited sensitized strain, primary screen (AID 1298;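 active means RAM network inhibition above 8.4% in each of two replicates, 3 SD over the compound average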;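 further: 0% = DMSO untreated cells without growth and 100% = 10 µM 1-NA-PP1 full growth; higher means more yeast growth rescued from 5-FOA killing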). The note with it: S. cerevisiae cbk1-as DSE1-URA3 strain, 5-FOA growth OD615, 2 d; at 50 µM; stronger effect = higher value.
Setting [16] is: H69AR cells + 2 uM doxorubicin, measured here: viability with 2 uM doxorubicin, stronger effect = lower value.
The mark [17] stands for this setting: H69AR cells, compound alone cytotoxicity.

Inconclusive results are not listed. Active and inactive are the calls of the source.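 How the source made its calls, unless noted: active means viability at or below 10% of carrier control in both of two separate runs; inconclusive means viability at or below 10% in only one of the two runs; inactive means the rest.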

Receptor tyrosine-protein kinase erbB-2 (Homo sapiens), sequence (P04626 whole entry, looked up): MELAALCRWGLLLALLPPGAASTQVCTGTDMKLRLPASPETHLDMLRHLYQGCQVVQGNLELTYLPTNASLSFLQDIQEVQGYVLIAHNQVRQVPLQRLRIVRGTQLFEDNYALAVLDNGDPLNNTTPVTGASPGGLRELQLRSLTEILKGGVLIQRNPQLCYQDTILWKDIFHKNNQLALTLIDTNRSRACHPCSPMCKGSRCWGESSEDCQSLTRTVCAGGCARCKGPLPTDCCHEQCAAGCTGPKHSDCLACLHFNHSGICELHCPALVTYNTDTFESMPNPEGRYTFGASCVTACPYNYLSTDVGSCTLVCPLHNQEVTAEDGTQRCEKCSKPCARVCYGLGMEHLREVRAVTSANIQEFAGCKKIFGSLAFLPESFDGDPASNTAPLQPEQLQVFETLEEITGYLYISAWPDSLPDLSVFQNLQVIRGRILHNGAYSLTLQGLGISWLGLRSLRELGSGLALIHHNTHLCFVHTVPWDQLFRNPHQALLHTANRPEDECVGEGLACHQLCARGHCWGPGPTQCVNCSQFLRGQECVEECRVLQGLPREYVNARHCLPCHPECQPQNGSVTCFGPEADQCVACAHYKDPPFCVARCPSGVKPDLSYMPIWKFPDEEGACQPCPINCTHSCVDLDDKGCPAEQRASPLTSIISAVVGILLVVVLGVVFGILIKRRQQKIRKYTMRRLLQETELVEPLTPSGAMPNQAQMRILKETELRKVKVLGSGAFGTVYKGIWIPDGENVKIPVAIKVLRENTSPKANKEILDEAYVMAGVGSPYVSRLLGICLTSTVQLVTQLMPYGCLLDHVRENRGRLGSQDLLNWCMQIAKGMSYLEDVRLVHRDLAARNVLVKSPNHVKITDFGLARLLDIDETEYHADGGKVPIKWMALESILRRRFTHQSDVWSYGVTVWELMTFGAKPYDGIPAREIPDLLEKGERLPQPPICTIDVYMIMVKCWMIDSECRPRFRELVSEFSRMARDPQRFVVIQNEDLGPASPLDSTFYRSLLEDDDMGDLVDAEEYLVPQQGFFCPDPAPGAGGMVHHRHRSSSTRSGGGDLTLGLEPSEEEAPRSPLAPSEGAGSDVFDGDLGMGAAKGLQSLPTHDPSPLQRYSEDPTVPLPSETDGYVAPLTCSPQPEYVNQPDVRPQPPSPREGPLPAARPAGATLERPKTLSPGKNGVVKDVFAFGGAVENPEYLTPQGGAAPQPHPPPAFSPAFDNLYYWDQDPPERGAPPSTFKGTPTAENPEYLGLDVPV

In general, viability refers to a read-out of living cells in per cent, often relative to untreated cells. As a reminder, the inhibition is the relative decrease from the control value, in per cent. As for `CCn1cc(C2=NOC(C(=O)Nc3c(C)nn(Cc4ccc(F)cc4)c3C)C2)c(C)n1` (stereo not given), the viability was 76.5% in assay [1]; 76.5% (inactive) in assay [3]; 86.2% (inactive) in assay [4]; 88.2% (inactive) in [5]; 87.1% in assay [6] (setting [16]); 88.2% in assay [6] (setting [17]). Moreover, the viability in [12] was 95.2% (inactive); in assay [13], 103% (inactive). Further, the Her2 level in assay [2] is 86.5% (inactive). Besides, the differential viability (reversal) in assay [6] (H69AR cells + 2 uM doxorubicin) was 1.12% (inactive). For the same molecule, the inhibition in assay [7] is -1.41% (inactive); in assay [8], 1.67% (inactive); in assay [14], 1.9% (inactive). The growth inhibition in assay [9] was -11.1% (inactive); in assay [10] it was 2.07% (inactive). For the same molecule, the viability increase in assay [11] was 1.43% (inactive). Also, in [15], the RAM network inhibition is 1.61% (inactive).
Turning to `CC12CN3CC(C)(CN(C1)C3c1ccc(Cl)cc1Cl)C2=O` (stereo not given), the viability in assay [1] was 97%; in assay [3], 97% (inactive); in assay [4], 101% (inactive); in assay [5] it was 80.9% (inactive); in assay [6] (setting [16]), 88.2%; in assay [6] (setting [17]), 80.9%. Also, the results for the viability in [12] and in assay [13] were 93.4% (inactive) and 95.3% (inactive), respectively. The Her2 level in assay [2] is 102% (inactive). In addition, in [6] (H69AR cells + 2 uM doxorubicin), the differential viability (reversal) was -7.23% (inactive). Besides, the results for the inhibition in [7], in assay [8] and in assay [14] were -2.67% (inactive), -3% (inactive) and 1.56% (inactive), respectively. Moreover, the growth inhibition is -17.2% (inactive) in [9] and -1.12% (inactive) in [10]. Besides, in assay [11], the viability increase was -2.71% (inactive). Further, in [15], the RAM network inhibition was -0.11% (inactive).
As for `CC(C)C(C(=O)Nc1ccc2c(c1)OCCO2)N1C(=O)c2ccccc2C1=O` (stereo not given), the viability was 91% in assay [1]; 91% (inactive) in [3]; 99.8% (inactive) in [4]; 104% (inactive) in assay [5]; 94.8% in assay [6] (setting [16]); 104% in [6] (setting [17]). The viability in assay [12] was 99.1% (inactive); in assay [13], 97.7% (inactive). Besides, the Her2 level in [2] is 102% (inactive). The differential viability (reversal) in [6] (H69AR cells + 2 uM doxorubicin) is 8.75% (inactive). For the same molecule, the inhibition was 0.77% (inactive) in assay [7], -10.7% (inactive) in assay [8] and 1.34% (inactive) in [14]. In addition, the growth inhibition in assay [9] was -11.7% (inactive); in assay [10], -13.3% (inactive). For the same molecule, in [11], the viability increase was -0.14% (inactive). The RAM network inhibition in assay [15] was 2.58% (inactive).
`CCOC(=O)N1CCC(NC(=O)c2ccc(CS(=O)(=O)c3c(Cl)cccc3Cl)o2)CC1`: the viability in assay [1] is 84.5%; in assay [3], 84.5% (inactive); in assay [4] it was 95.8% (inactive); in assay [5], 104% (inactive); in assay [6] (setting [16]), 96.6%; in assay [6] (setting [17]), 104%. Besides, the viability in assay [12] was 106% (inactive); in assay [13] it was 93.5% (inactive). Also, the Her2 level in assay [2] was 90% (inactive). The differential viability (reversal) in assay [6] (H69AR cells + 2 uM doxorubicin) is 6.95% (inactive). Further, the inhibition in [7] is 2.31% (inactive); in assay [8], 0.83% (inactive); in assay [14] it was 1.53% (inactive). The values for the growth inhibition in [9] and in assay [10] were -12.4% (inactive) and -27.1% (inactive), respectively. Besides, the viability increase in [11] is -1.87% (inactive). Also, the RAM network inhibition in [15] is 2.82% (inactive).
For the molecule `COc1cc(NC(=O)c2nccnc2C(=O)O)cc(OC)c1`, the viability was 98% in assay [1]; 98% (inactive) in assay [3]; 95.7% (inactive) in assay [4]; 109% (inactive) in [5]; 90.6% in [6] (setting [16]); 109% in [6] (setting [17]). The viability in [12] was 96.1% (inactive); in assay [13] it was 95% (inactive). Moreover, the Her2 level in [2] is 107% (inactive). In assay [6] (H69AR cells + 2 uM doxorubicin), the differential viability (reversal) was 18.3% (inactive). The inhibition in [7] was -7.6% (inactive); in assay [8], -2.3% (inactive); in [14] it was 2.17% (inactive). For the same molecule, the growth inhibition is -8.21% (inactive) in assay [9] and -1.48% (inactive) in [10]. Moreover, the viability increase in assay [11] was -1.6% (inactive). Further, the RAM network inhibition in [15] was -0.31% (inactive).
